Most compounds without a hit are left out; they make up all but 14% or so of the library.
Pf growth 48h – Primary qHTS for delayed death inhibitors of the malarial parasite plastid, 48 hour incubation; P. falciparum luciferase growth in erythrocytes, 48 h; Potency, µM (series often up to 28.7 µM), without a hit: at the highest dose activity change, negative = inhibition, most hits filed as inhibitors; actives 5.9% (n = 310,000); AID 504832, 2011; also: potency is read from the fitted curve at half-maximal effect
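Luciferase-expressing parasites in RBCs, 2% Hct / 0.1% parasitemia final; RPMI 1640 + 0.5% Albumax; 37 C, 5% CO2, one generation; luminescence read-out, lower signal = inhibition.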
HCMV inh – qHTS Assay for inhibitors of the human cytomegalovirus (HCMV); actives 4.5% (n = 410,000); activity change, negative = inhibition, % at 57.5 µM; AID 1259415, 2018; HFF cells, HCMV-luciferase reporter, 72 h; active compounds read low; in the data active = activity change below about -60%; inconclusive = no clear call, values can overlap the other calls; inactive = above about -39%
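Two-dose cell screen: HFF monolayers treated with compounds and infected with luciferase-expressing HCMV at 1 PFU/cell, 72 h at 37C, then lysed for luciferase measurement.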
Giardia FBPA inh – qHTS Assay for Inhibitors of Fructose-1,6-bisphosphate Aldolase from Giardia Lamblia; A8B2U2; purified Giardia FBPA; Potency, µM (doses to about 59.6 µM), for the others: at the top dose activity, negative = inhibition, actives largely listed as inhibitors; actives 0.71% (n = 290,000); AID 2451, 2010; also: potency is read from the fitted curve at half-maximal effect; nearly all actives have a fitted effect of over 55% in size
Target sequence (A8B2U2 whole entry, looked up): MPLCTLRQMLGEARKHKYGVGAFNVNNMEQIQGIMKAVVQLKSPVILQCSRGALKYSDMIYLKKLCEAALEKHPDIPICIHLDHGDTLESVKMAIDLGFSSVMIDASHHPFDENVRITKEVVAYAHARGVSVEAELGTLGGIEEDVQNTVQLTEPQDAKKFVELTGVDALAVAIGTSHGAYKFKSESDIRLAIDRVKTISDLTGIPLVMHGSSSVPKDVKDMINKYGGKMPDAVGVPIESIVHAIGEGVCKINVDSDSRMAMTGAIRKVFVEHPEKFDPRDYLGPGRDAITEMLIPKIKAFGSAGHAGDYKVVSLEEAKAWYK
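Giardia FBPA (40 nM reagent) was preincubated 10 min at RT with compound (up to 57.5 uM final), then substrate plus GAPDH/TPI/NAD/arsenate coupling system with diaphorase/resazurin was added; resorufin fluorescence (525/598 nm) was read after 20 min.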
Sm TGR inh – qHTS Assay for the Inhibitors of Schistosoma Mansoni Peroxiredoxins. AID 485364, 2010. purified TGR, DTNB reduction, TNB absorbance 405 nm. Schistosoma mansoni thioredoxin glutathione reductase (TGR), Q962Y6. actives 3% (n = 360,000). Potency, µM (highest dose often 114 µM), for inactives: at the top dose activity change, negative = inhibition, usual class: inhibitors; also: potency is read from the fitted curve at half-maximal effect; nearly all actives have a fitted effect of over 60% in size
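TGR 20 nM + NADPH 100 uM (dispensed conc.), cpd preinc 15 min RT; start with NADPH (500 uM addition) then DTNB (15 mM addition). Kinetic TNB absorbance, 405 nm filter. Four-parameter Hill fit across titration.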
Pf growth 96h – Primary qHTS for delayed death inhibitors of the malarial parasite plastid, 96 hour incubation. Potency, µM (titrated, usually from 28.7 µM), inactives show at the top dose activity change, negative = inhibition, hits mostly inhibitors. AID 504834, 2011. P. falciparum luciferase reporter growth, 96 h. actives 6.9% (n = 320,000); also: potency is read from the fitted curve at half-maximal effect
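Cell-based qHTS: luciferase-tagged P. falciparum in erythrocytes (2% hematocrit, 0.05% parasitemia final) incubated with compounds for 96 hours, 37 C, 5% CO2; luciferase detection reagent then added and luminescence measured.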
Starred values were filed as active, the others as inactive; ? = inconclusive; · = not tested or not shown; [ ] = another dose, or the depositor's remark. Unless noted, calls follow the shape of the dose curve; as a rule, active = well fitted curve in the direction sought with a large enough effect; inconclusive = small, poorly fitted or top-dose-only effect, or another doubt; inactive = no such curve, though single readings can be large; an effect the other way counts as inactive or inconclusive. % is scaled to controls: 0 for no effect and ±100 for the full control effect.

SMILES	Pf growth 48h	HCMV inh	Giardia FBPA inh	Sm TGR inh	Pf growth 96h
COc1cccc(CSc2nc(-c3ccccc3F)nc3c2Cc2c(CO)cnc(C)c2O3)c1	·	7.4	·	?	·
CCCCC[C@@H](C)N1C[C@@H](COCc2ccccc2)Oc2cc(N3CC[C@@H](N(C)C)C3)ccc2S1(=O)=O	·	-20.4	·	·	·
CC(C)n1ncc2c(C(=O)Nc3cccc(C#N)c3)cc(C3CC3)nc21	6.57µM*	-90.9*	·	-2.3%	5.22µM*
CCCCNC(=O)C1(C)CCCCCN1Cc1cccc2c(OC)cc(C(=O)OCC)cc12 (stereo unspecified)	·	15.5	·	·	·
O=C(Nc1cccc(C(F)(F)F)c1)c1cc2nc(-c3ccccc3)cc(C(F)(F)F)n2n1	·	-24.5	·	-1.8%	·
COc1ccc(N=Nc2nc3cc(Br)c(Br)cc3n2C)c(OC)c1	10.4µM*	-16.0	?	44.7µM*	?
CC(=O)c1ccc2c(c1)C1C=CCC1C(C(=O)O)N2 (stereo unspecified)	32.9%	24.7	0.2%	?	22.1%
COc1ccc(C(CNC(=O)c2cccc(S(=O)(=O)Nc3ccc(F)cc3)c2)N(C)C)cc1 (stereo unspecified)	11.7µM*	-17.2	·	-11.0%	9.28µM*
O=C(c1cc2c(=O)n3ccccc3nc2s1)N1CCN(Cc2ccc3c(c2)OCO3)CC1	-12.0%	?	-0.3%	·	6.57µM*
CC(N=Cc1cccc(O)c1O)c1ccccc1 (stereo unspecified)	?	·	?	5.62µM*	·
COc1cccc(-c2cc(C(=O)Nc3ccc4c(c3)OCCO4)c3ccccc3n2)c1	9.28µM*	-5.4	?	-12.3%	6.57µM*
O=C(c1cc(C(=O)NCc2ccc(Cl)cc2)c(=O)n(Cc2ccc(Cl)cc2)c1)c1cc(F)ccc1O	2.94µM*	-16.7	-2.4%	7.9%	1.47µM*
COc1cccc(OCCNc2ccc([N+](=O)[O-])cn2)c1	-0.4%	-20.8	·	-7.8%	?
Cc1ccc2c(c1)N(C(=O)C1CCN(S(=O)(=O)c3c(C)noc3/C=C/c3ccccc3F)CC1)CCO2	·	-14.4	·	-4.5%	·
COc1ccccc1N1CCN(C(=O)c2cc(-c3ccc(F)cc3)[nH]c2C)CC1	13.1µM*	21.5	-1.2%	11.5%	-3.6%
CCOc1ccc(N2C(=O)NC(=O)/C(=C\c3ccc(N4CCCCC4)o3)C2=O)cc1	?	2.8	-3.3%	-34.5%	13.1µM*
Cc1ccc(C(=O)N2N=C(c3ccccc3O)CC2c2ccccc2)cc1 (stereo unspecified)	10.4µM*	11.8	6.8%	9.3%	?
COCCCNc1nc2ccccc2nc1NS(=O)(=O)c1cc(Cl)ccc1Cl	-2.1%	?	1.3%	1.1%	-14.6%
CCO[C@H]1OC(C(=O)N2CCN(Cc3ccc4c(c3)OCO4)CC2)=C[C@@H](C(C)(C)C)[C@@H]1CCCO	6.57µM*	8.4	-3.5%	1.0%	?
C=CCNC1=C(Cl)C(=O)N(Cc2ccccc2)C1=O	1.0%	101.3	1.8%	39.8µM*	3.1%
O=C1CC(N2CCN(c3ccc(O)cc3)CC2)C(=O)N1c1ccc2c(c1)OCO2 (stereo unspecified)	2.7%	-29.9	?	·	38.8%
COc1cc(CNc2ccc3c(c2)CCC3)cc(OC)c1O	25.3%	44.3	?	0.316µM*	10.1%
CCOc1ccc(S(=O)(=O)N2CCCCC2)cc1NS(=O)(=O)c1cccs1	?	36.3	·	-0.3%	?
O=C(O)C1CCN(S(=O)(=O)c2ccc3[nH]ccc3c2)CC1	·	-19.9	·	·	·
CCOC(=O)c1nnsc1NC(C)=O	1.8%	50.8	-4.7%	-2.8%	?
SMILES	Pf growth 48h	HCMV inh	Giardia FBPA inh	Sm TGR inh	Pf growth 96h
COc1cccc(-c2nc(SCC(=O)NC3CCCC3)c(-c3ccc(F)cc3)[nH]2)c1	·	-22.1	·	5.8%	·
CCOC(=O)c1cnc2ccc(OC)cc2c1Nc1ccc2c(c1)OCCO2	?	?	?	1.3%	?
COc1cccc(C(=O)NCC2CCN(c3ccc(S(=O)(=O)N4CCOCC4)cc3)CC2)c1	11.7µM*	19.2	-1.9%	-10.5%	5.22µM*
O=C(Nc1ccccc1O)c1ccc(NC(=O)C2CC2)cc1	2.08µM*	358.1	18.6%	-4.0%	55.4%
Cc1ccc(S(=O)(=O)N(C)CC(=O)Nc2nc3ccccc3s2)cc1	-8.9%	40.5	-5.5%	1.9%	6.57µM*
C=CCn1c(C)cc(C2=NNC(=NCc3ccccc3)SC2)c1C	-19.5%	30.7	-8.9%	-33.0%	10.4µM*
O=C(CSc1nnc(CNC(=O)c2c(F)cccc2F)o1)NCc1ccc(F)cc1	15.0%	16.4	·	28.2µM*	-5.6%
FC(F)Oc1ccc(COc2ccc3c(-c4ccccn4)noc3n2)cc1	·	12.1	·	·	·
CCN(CC)c1ccc(C=Nc2ccc(C)cc2C)c(O)c1	20.8%	-27.0	-22.7%	-13.5%	25.0%
O=[N+]([O-])c1ccc(CN2[C@H](COCc3ccccc3)C=CS2(=O)=O)cc1	·	-29.2	·	·	·
CC(C)c1ccc(NC(=O)CSc2n[nH]c(=O)n2-c2cccnc2)cc1	-3.3%	-3.7	·	?	13.1µM*
COc1cccc(-c2nc(S(=O)(=O)c3ccc(Cl)cc3)c(NCc3ccccc3)o2)c1	·	22.3	·	-13.2%	·
COc1ccccc1CN1CC(C(=O)N(CCO)Cc2cccs2)CCC1=O (stereo unspecified)	3.9%	-8.2	·	0.0%	-18.7%
C=CCOc1c(Br)cc(CNc2ccc(NC(=O)C(C)C)cc2)cc1OCC	-8.0%	12.9	?	-22.5%	13.1µM*
Cc1nnc(CN(C)C(=O)CC2C(=O)NCCN2Cc2ccccc2C)o1 (stereo unspecified)	-3.6%	8.2	2.7%	28.2µM*	-18.0%
Cc1c(C(=O)OCC2CCCO2)[nH]c2c1C(=O)CC(c1ccco1)C2 (stereo unspecified)	?	·	-8.1%	?	·
CC(C)C[C@@H]1NC(=O)[C@H](C(C)C)NC(=O)c2cc([N+](=O)[O-])cc(I)c2NCC[C@@H](C(N)=O)NC1=O	?	·	-9.6%	-19.0%	2.08µM*
O=C(Nc1c(-c2ccc3c(c2)OCO3)[nH][nH]c1=O)c1cccc(C(F)(F)F)c1	·	-4.8	·	·	·
COc1ccccc1CCNC(=O)C(=O)NCC(c1cccs1)S(=O)(=O)c1ccc(F)cc1 (stereo unspecified)	·	-18.0	·	-1.0%	·
C=C(C)CN(CC)C(=O)CSc1ccc(S(=O)(=O)N2CCN(C)CC2)cn1	10.4µM*	-25.0	·	0.6%	?
Cc1nc2cccnc2n1C1CCN(S(C)(=O)=O)CC1	·	-20.0	·	-3.3%	·
CC(C)(C)c1ccc(-c2cc(NC(=O)Cc3c[nH]c4ccccc34)ccc2Nc2cccnc2)cc1	·	56.7	·	·	·
